Results on 15 molecules are retold here after PubChem BioAssay (Tox21).

Records with an inconclusive call do not appear. A call without a number means that no potency is given here. Active and inactive are the calls of the source. Calls come from the whole dose curve; as a rule, active = well fitted inhibition curve with a large enough effect in the repeat runs; inconclusive = weak or mixed curves; inactive = no such curve, though single readings can be large or run the other way.

For the assay, the target named is Aromatase (Homo sapiens) (UniProt P11511). The experiment in a line: qHTS assay to identify aromatase inhibitors (AID 743083). Note: nearly all actives have a fitted effect of over 55% in size. The conditions noted are these: MCF-7 aro ERE, testosterone-driven ERE luciferase, 24 h; series mostly up to 70.3 µM.
Chain of Aromatase (Homo sapiens) (P11511 whole entry, looked up): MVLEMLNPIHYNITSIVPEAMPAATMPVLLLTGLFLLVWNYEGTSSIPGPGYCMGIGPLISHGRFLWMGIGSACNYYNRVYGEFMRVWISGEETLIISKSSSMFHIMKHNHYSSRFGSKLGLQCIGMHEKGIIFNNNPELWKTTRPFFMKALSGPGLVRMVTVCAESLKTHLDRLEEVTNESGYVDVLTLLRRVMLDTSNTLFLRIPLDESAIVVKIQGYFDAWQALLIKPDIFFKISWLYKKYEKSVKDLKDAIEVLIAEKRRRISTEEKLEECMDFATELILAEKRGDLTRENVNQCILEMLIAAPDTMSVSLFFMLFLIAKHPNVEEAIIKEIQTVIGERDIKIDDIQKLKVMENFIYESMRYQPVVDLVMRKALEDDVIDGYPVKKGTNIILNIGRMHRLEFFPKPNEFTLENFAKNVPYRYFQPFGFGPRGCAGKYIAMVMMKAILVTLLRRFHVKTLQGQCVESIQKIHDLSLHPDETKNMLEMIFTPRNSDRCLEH
In the case of `c1ccc2c(c1)ccc1ncccc12`, the Potency entry is “inactive”.

Turning to `C=C1C[C@H]2[C@@H]3C=C(C)C4=CC(=O)CC[C@]4(C)[C@H]3CC[C@]2(C)[C@@]1(OC(C)=O)C(C)=O`, the Potency result was “inactive”.

In the case of `Cc1cccc(Nc2ccccc2C(=O)O)c1C`, the Potency result is “inactive”.

Regarding `COCCOCCOCCO`, the Potency result was “inactive”.

For `OC[C@H]1O[C@@H]2O[C@H]3[C@H](O)[C@@H](O)[C@@H](O[C@H]4[C@H](O)[C@@H](O)[C@@H](O[C@H]5[C@H](O)[C@@H](O)[C@@H](O[C@H]6[C@H](O)[C@@H](O)[C@@H](O[C@H]7[C@H](O)[C@@H](O)[C@@H](O[C@H]1[C@H](O)[C@H]2O)O[C@@H]7CO)O[C@@H]6CO)O[C@@H]5CO)O[C@@H]4CO)O[C@@H]3CO`, the Potency entry is “inactive”.

Turning to `c1ccc2cc3ccccc3cc2c1`, the Potency result was “inactive”.

On to `CN(C)CCCN1c2ccccc2Sc2ccc(Cl)cc21`, for which the Potency entry was “inactive”.

Consider `NC[C@H](O)c1ccc(O)c(O)c1`, for which the Potency entry is “inactive”.

With `C[C@]12CC[C@@H]3c4ccc(O)cc4CC[C@H]3[C@@H]1CC[C@@H]2O`, the Potency entry is “inactive”.

Consider `CC1(C)O[C@@H]2C[C@H]3[C@@H]4C[C@H](F)C5=CC(=O)C=C[C@]5(C)[C@@]4(F)[C@@H](O)C[C@]3(C)[C@]2(C(=O)CO)O1`, for which the Potency result is “inactive”.

With `O=C(O)c1ccc(O)cc1`, the Potency entry was “inactive”.

For `CC[C@]12CCCN3CCc4c(n(c5ccccc45)[C@@](O)(C(=O)OC)C1)[C@@H]32`, the Potency entry is “inactive”.

Take `CCCCCC1C(=O)CCC1CC(=O)OC` (stereo not given): the Potency result was “inactive”.

On to `CN(Cc1cnc2nc(N)nc(N)c2n1)c1ccc(C(=O)N[C@@H](CCC(=O)O)C(=O)O)cc1`, for which the Potency entry is “inactive”.

As for `C=C[C@H]1CN2CC[C@H]1C[C@H]2[C@H](O)c1ccnc2ccc(OC)cc12`, the Potency entry was “inactive”.
